The values that follow come from PubChem BioAssay (NCATS).

The structures appear in SMILES notation. Records with an inconclusive call do not appear. Unmarked numbers belong to inactive results. Calls follow the shape of the dose curve; as a rule, active = well fitted activation curve with a large enough effect; inconclusive = small, poorly fitted or top-dose-only effect; inactive = no such curve, though single readings can be large or run the other way.

Chain of Cellular tumor antigen p53 (Homo sapiens) (P04637 whole entry, looked up): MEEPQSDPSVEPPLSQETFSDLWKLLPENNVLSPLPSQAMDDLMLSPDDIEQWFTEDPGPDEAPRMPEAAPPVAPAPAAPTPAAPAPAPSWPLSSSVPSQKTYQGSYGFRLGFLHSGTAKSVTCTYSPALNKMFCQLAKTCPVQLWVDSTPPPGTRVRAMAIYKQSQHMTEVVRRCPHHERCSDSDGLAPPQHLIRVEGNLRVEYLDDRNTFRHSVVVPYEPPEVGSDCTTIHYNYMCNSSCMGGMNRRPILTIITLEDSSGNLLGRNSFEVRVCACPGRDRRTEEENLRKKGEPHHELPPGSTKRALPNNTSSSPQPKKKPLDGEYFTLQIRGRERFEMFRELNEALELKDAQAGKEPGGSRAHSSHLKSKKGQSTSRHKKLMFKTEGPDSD

This assay deals with Cellular tumor antigen p53 (Homo sapiens) (UniProt P04637). The assay is described as follows: Primary qHTS for small molecule compounds that upregulate eGFP-tagged delta133p53alpha (in N-terminal) cells. (AID 2060322).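 Also: cells pre-induced with doxycycline then dosed without doxycycline; series mostly up to about 56 µM; 0% = DMSO vehicle and 100% = reference activator; nearly all actives have a fitted effect of over 75% in size.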 Particulars: NCI-H358 eGFP-delta133p53alpha fluorescence, 24 h; activation: active compounds read high. The method, boiled down:
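NCI-H358 cells pre-induced 24 h with 10 ng/ml doxycycline for eGFP-delta133p53alpha, plated dox-free and exposed 24 h at 37C to titrated compounds. Fixed, Hoechst-stained; gated GFP peak intensity by laser scanning cytometry, normalized to DMSO (0%) and 57.5 uM 5-azacytidine (100%).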
On to `CC=CCC=CCCC(=O)[C@H]1O[C@@H]1C(N)=O`, for which the activation was -3.35%.

With `Cc1oc(-c2ccccc2)nc1CCC(=O)c1ccc(CC2SC(=O)NC2=O)cc1` (stereo not given), the activation was -3.95%.

Turning to `COc1ccc(O)cc1`, the activation is 1.69%.

Take `NS(=O)(=O)c1cc2c(cc1Cl)NC(CSCc1ccccc1)=NS2(=O)=O`: the activation was -16.7%.

As to `CC1(C)OC(=O)NC1=O`, the activation was -15.3%.

Turning to `CC1(c2ccccc2)OC(C(=O)O)=CC1=O` (stereo not given), the activation is 26.8%.

`CCOC(=O)c1ccc(O)cc1`: the activation was -12.6%.

For the compound `CC(C)NCCCC1(C(N)=O)c2ccccc2-c2ccccc21`, the activation is 4.18%.

`CC1(C)SCCN(S(=O)(=O)c2ccc(OCC#CCO)cc2)[C@@H]1C(=O)NO`: the activation is 9.74%.

With `CN1[C@H]2CC(OC(=O)[C@@H](CO)c3ccccc3)C[C@H]1[C@H]1O[C@H]12` (stereo not given in full), the activation was 6.53%.

As to `Nc1nc(=O)n([C@@H]2O[C@H](CO)[C@@H](O)[C@@H]2F)cc1I`, the activation was -22%.

Consider `Nc1ncnc2nc[nH]c12`, for which the activation was 18.4%.

For `Cc1c(C)c2c(c(C)c1OC(=O)CCC(=O)OCCO)CC[C@@](C)(CCC[C@H](C)CCC[C@H](C)CCCC(C)C)O2`, the activation is -20.9%.

Consider `CCCCC/C(C=O)=C\c1ccccc1`, for which the activation was 19.8%.

Turning to `O=C(CCCCCCSc1ccc2ccccc2c1)NO`, the activation is 0%.

For `C=CS(=O)(=O)N1CCCN(c2cc(NCCC(=O)O)nc(-c3ccccn3)n2)CC1`, the activation is -4.47%.

Regarding `Cc1cc(=O)[nH]c(=S)[nH]1`, the activation is 19.2%.

With `O=C1O[C@H]([C@@H](O)CO)C(O)=C1O`, the activation is -9.6%.

As for `CC(O)=C(C#N)C(=O)Nc1ccc(C(F)(F)F)cc1`, the activation is 11.7%.

As to `CCc1nn(CCCN2CCN(c3cccc(Cl)c3)CC2)c(=O)n1CCOc1ccccc1`, the activation was -3.35%.

In the case of `CCc1c(C(=O)Nc2cc(S(=O)(=O)N(CC)CC)ccc2O)[nH]c(C)c1C(C)=O`, the activation is -38%.

`O=c1cc[nH]c(=S)[nH]1`: the activation was 7.34%.

Regarding `NS(=O)(=O)c1cc2c(cc1Cl)NC(CC1CCCC1)NS2(=O)=O` (stereo not given), the activation was 11.9%.

Regarding `Cc1ccc2c(Cl)cc(Cl)c(O)c2n1`, the activation is 7.34%.

As for `CN[C@@H]1[C@H](O)[C@H](NC)[C@H]2O[C@@]3(O)C(=O)C[C@@H](C)O[C@H]3O[C@@H]2[C@H]1O`, the activation is 27.7%.
